Experimental data published in PubChem BioAssay AID686978 (National Center for Advancing Translational Sciences (NCATS), 2013).
Among all 420,000 compounds or so, about 64,000 (15%) were called active. Roughly 27% stayed inconclusive and do not appear here. Calls come from the whole dose curve; as a rule, active = well fitted inhibition curve with a large enough effect; inconclusive = small, poorly fitted or top-dose-only effect; inactive = flat fitted curve, though single readings scatter. Not all results are given here. Where a call stands in place of a potency, no number is given.

assay: qHTS for Inhibitors of human tyrosyl-DNA phosphodiesterase 1 (TDP1): qHTS in cells in absence of CPT; details: DT40 Tdp1-/- hTDP1 cells, no CPT, ATP luminescence, 48 h; activity change, negative = growth inhibition: at 46.2 µM (top of the series); note: nearly all actives have a fitted effect of over 55% in size
Excerpt: Human tyrosyl-DNA phosphodiesterase 1 (TDP1) is a novel repair gene, and we propose to use it as a new target for anticancer drug development. TDP1 is not an essential protein, but under treatment with topoisomerase I poison (camptothecin: CPT), TDP1 works as a critical factor for cell survival. To directly identify novel TDP1 inhibitors active in a cellular environment, we have knocked-out the Tdp1 gene in chicken DT40 cells (Tdp1-/-) and generated a complemented counterpart cells that contains a stable transfection of the human TDP1 gene (Tdp1-/-;hTDP1 cells). For the primary screen, Tdp1-/-;hTDP1 cells will be exposed to small molecules in the presence or absence of CPT, and their growth kinetics will be evaluated after 48 hours by measuring ATP activity. […] The hit compounds will then be evaluated in the presence or absence of CPT using Tdp1-/- cells. […] In tertiary assays, biochemical gel-based assays will be used to assess whether the hit compounds specifically target TDP1.
To this end, we have screened this cell line against the MLSMR in two primary screens. In one screen we add CPT and in the other we screen in the absence of CPT; this AID represents the screen where CPT was absent.
NIH Chemical Genomics Center [NCGC]
NIH Molecular Libraries Probe Centers Network [MLPCN]
Assay Submitter (PI): Yves Pommier, NCI
DT40-hTDP1 cells without 20 nM Camptothecin (add 20 microL of DMSO in 1 L of cell culture medium) were dispensed at 400 cells/5microL/well in tissue culture treated 1536-well white wall/solid bottom assay plates (Greiner Bio-One North America, NC, U.S.A.) using a Multidrop Combi 8 channel dispenser (Thermo Fisher, Waltham, MA, USA). 23 nL compounds and controls were transferred using the pin tool (Kalypsys, San Diego, CA, USA) to the assay plates. The assay plates were then incubated at 37 masculineC for a minimum 48 hr. Three microL of Cell Titer Glo solution was added to the plates and incubated at RT in dark for 30 min. Luminescence was read using ViewLux (Perkin Elmer) with 1 sec exposure slow speed, high gain and 2x binning.
Potency is the fitted concentration of half-maximal effect.

Row | Structure (SMILES) | Potency | activity change, negative = growth inhibition
1 | CCCCC(CC)C(=O)Nc1ccc(Cl)cn1 (stereo not given) | inactive | 
2 | CCOC(=O)N1CCN(C(=O)c2cnc3n(c2=O)CCS3)CC1 | inactive | 
3 | Cc1cc(-c2ccc(C)c(S(=O)(=O)NCCCN(Cc3ccccc3)C(C)C)c2)on1 | 13 µM (active) | 
4 | Cc1ccc2nc(C)c3c(c2c1)N(c1ccccc1)CC3 | 13 µM (active) | 
5 | CCOC(=O)c1c(C)[nH]c(C(=O)OCC(=O)N2CCCC2=O)c1C | inactive | 
6 | O=C(NCC1CCCO1)c1ccc2ccccc2n1 (stereo not given) | inactive | 
7 | CC(=O)Nc1ccc(CN2CCC(Oc3ccc(C(=O)N4CCCC4)cc3)CC2)cc1 | inactive | 
8 | CNC(=S)N/N=C/c1cn(Cc2ccc(C)cc2)c2ccccc12 | 18.4 µM (active) | 
9 | CCCCCCCC/C=C\CCCCCCCC(=O)OC[C@H](CO)OC(C)=O |  | -8.7% [at 4.12 µM] (inactive)
10 | Cc1ccccc1C(=O)N1CCC(C(=O)Oc2ccc(C#N)cc2)CC1 | inactive | 
11 | O=C1C[C@H]2C=CCc3cccc(c32)CN1Cc1ccccc1 | 20 µM (active) | 
12 | Cc1nn(-c2ccccc2)c(C)c1C(=O)OCC(=O)NC(=O)NC1CCCCC1 | 29.1 µM (active) | 
13 | Cc1ccc(C(CC(=O)O)Nc2nc(N3CCCCC3)nc(N3CCCCC3)n2)cc1 (stereo not given) | inactive | 
14 | CC1=C(C(=O)Nc2ccccc2)C(c2ccc(C)cc2)n2nc(SCc3ccccc3C)nc2N1 (stereo not given) | inactive | 
15 | COc1ccc(OCC(=O)NN2Cc3ccccc3C2=N)cc1 | inactive | 
16 | COc1ccc(S(=O)(=O)NCCc2c[nH]c3ccccc23)cc1OC | inactive | 
17 | CC[n+]1c(C)n(-c2ccccc2)c2ccc(NC(C)=O)cc21 | 2.59 µM (active) | 
18 | CCOC(=O)C(=CNc1cccc(C)n1)C(=O)OCC | inactive | 
19 | Cc1nc(CC(=O)NNS(=O)(=O)c2ccc(F)c(Cl)c2)cs1 | inactive | 
20 | COc1c(O)cccc1-c1nnn(CCC(=O)OCC(=O)c2ccccc2)n1 | inactive | 
21 | COC(=O)c1sc2[nH]c(=S)n(N)c(=O)c2c1C | inactive | 
22 | CC1(C(=O)NS(=O)(=O)c2ccc(C#N)cc2)CCN1C(=O)CC1CCCC1 (stereo not given) | inactive | 
23 | CCOC(=O)c1ccc(-c2ccc(/C=C(\C#N)C(=O)Nc3ccc(OCC)cc3)o2)cc1 | inactive | 
24 | CCc1noc(C)c1C(=O)N1CCCC(N2CCN(c3ccc(F)cc3)CC2)C1 (stereo not given) | inactive | 
25 | Cc1ccc(CN2CCN(Cc3cn(C)nc3-c3ccccc3)CC2CCO)o1 (stereo not given) | inactive | 
26 | Cc1ccc(CNC(=O)CCS(=O)(=O)c2ccc3c(c2)CC(C)N3C(=O)C2CC2)o1 (stereo not given) | 25.9 µM (active) | 
27 | C[C@H](CO)N1C[C@H](C)[C@H](CN(C)CC2CC2)Oc2ccc(NC(=O)CCN3CCOCC3)cc2C1=O | inactive | 

Row | Structure (SMILES) | Potency | activity change, negative = growth inhibition
28 | CCOC(=O)Nc1ccc(NC(=O)OCC)cc1 | inactive | 
29 | Cc1ccc(-n2ncc3c(Nc4cccc(C(=O)O)c4)ncnc32)cc1 | inactive | 
30 | COc1ccccc1N(CC(=O)Nc1c(C)n(C)n(-c2ccccc2)c1=O)S(=O)(=O)c1ccccc1 | inactive | 
31 | CCCc1cc(=O)n2[nH]c(C)c(-c3ccc(Cl)cc3)c2n1 | 14.6 µM (active) | 
32 | COc1ccc(OC)c(C(=O)NC(CC(N)=O)c2ccc(N3CCC(N4CCCCC4)CC3)c([N+](=O)[O-])c2)c1 (stereo not given) | inactive | 
33 | CSc1ccc(CNCCN2CCOCC2)cc1 | inactive | 
34 | Cn1c(=O)n(C)c2cc(NS(=O)(=O)c3ccc(F)cc3)ccc21 | inactive | 
35 | O=C(Nc1nc(-c2ccc3c(c2)OCO3)cs1)c1ccncc1 | 13 µM (active) | 
36 | O=C(NCc1ccc(Cl)cc1)C1CCN(S(=O)(=O)c2cccs2)CC1 | 23.1 µM (active) | 
37 | Cc1ccccc1C(=O)NC(=S)NC1CC1 | inactive | 
38 | CSCCC(NC(=O)c1ccccc1)C(=O)N1CCN(Cc2ccc(Cl)cc2)CC1 (stereo not given) | 10.3 µM (active) | 
39 | CC(=O)Nc1ccc(Sc2ccccc2C(=O)N2CCCC2)cn1 | inactive | 
40 | CC1CN(c2cc(=O)n(-c3cccc(Br)c3)c(=O)[nH]2)CC(C)O1 (stereo not given) | inactive | 
41 | CC1(C)OC[C@@H](COC(=O)CCc2ccc(OC[C@@H](O)CNCCNC(=O)N3CCOCC3)cc2)O1 | inactive | 
42 | CCCCn1c(N)c(N(CC(C)C)C(=O)C2CSC3(C)CCC(=O)N23)c(=O)[nH]c1=O (stereo not given) | inactive | 
43 | O=C(Nc1ccc(-c2csc(Nc3cccc(C(F)(F)F)c3)n2)cc1)c1cccc(C(F)(F)F)c1 | 6.51 µM (active) | 
44 | COc1ccc(NC(=O)CN(C)C(=O)c2cc(C)oc2C)cc1 | inactive | 
45 | COc1ccc(CNC(=O)C2CCN(S(=O)(=O)N3CCOCC3)CC2)cc1 | inactive | 
46 | O=C(NNC(=O)c1cnccc1C(F)(F)F)c1ccc(Cl)cc1 | inactive | 
47 | CCC(=O)Nc1ccc2c(c1)nc(CCN1CCN(c3ccccn3)CC1)n2C | inactive | 
48 | Cc1nc(-c2ccc(Cl)cc2)sc1C1(C)CC(c2ccc(Br)cc2)=NO1 (stereo not given) | inactive | 
49 | CS(=O)(=O)N(CC(=O)N1CCN(Cc2ccccc2)CC1)c1ccc2c(c1)OCCO2 | inactive | 
50 | CCOC(=O)c1c(/N=C/C2C(=O)CC(C)(C)CC2=O)sc(C)c1C | inactive | 
51 | Nc1nnc(SCn2nnc3ccccc3c2=O)s1 | inactive | 
52 | Cc1ccnc(N)c1 | inactive | 
53 | CC(=O)c1sc(N)nc1C | inactive | 
54 | C=CCNc1scc(-c2ccccc2)[n+]1CC=C | inactive | 

Row | Structure (SMILES) | Potency | activity change, negative = growth inhibition
55 | COc1ccc(OC)c(NC(=O)N[C@H](Cc2ccccc2)C(=O)NN)c1 | inactive | 
56 | Cc1n[nH]c(=O)c2c(NC(=O)CSc3cc(Cl)ccc3Cl)oc(C)c12 | inactive | 
57 | O=C(CN1C(=O)CCS(=O)(=O)c2ccccc21)NCc1ccc(F)cc1 | inactive | 
58 | O=C(Nc1cnccn1)c1cccnc1 | inactive | 
59 | CN(Cc1c(F)cccc1Cl)S(=O)(=O)c1cccs1 | inactive | 
60 | COCCN(Cc1cc2cc3c(cc2nc1Cl)OCO3)C(=O)c1cccc(C)c1 | 16.4 µM (active) | 
61 | O=C(O)C1CCN1C1CCCCC1 (stereo not given) | inactive | 
62 | COC(=O)C(NC(C)=O)(Nc1nc2c(s1)CCCC2)C(F)(F)F (stereo not given) | inactive | 
63 | COC(=O)[C@H]1[C@H]2C[C@H]3c4[nH]c5ccccc5c4CCN3C[C@@H]2CC[C@@H]1O | inactive | 
64 | CCc1ccccc1NC(=S)Nc1cc(OC)c(NC(=O)C(C)C)cc1OC | inactive | 
65 | N#C/C=C1\Sc2ccccc2C(=O)N1CC(=O)N1CCN(S(=O)(=O)c2ccccc2)CC1 | inactive | 
66 | O=C(CSc1nc2cc3c(cc2c(=O)n1CCC1=CCCCC1)OCO3)NCc1ccco1 | inactive | 
67 | Cc1cccc(N2CCN(C(=O)c3cccc(S(=O)(=O)N4CCc5ccccc5C4)c3)CC2C)c1 (stereo not given) | 7.31 µM (active) | 
68 | CN(C)S(=O)(=O)c1ccc(C(=O)NCC2(N3CCOCC3)CCCCC2)cc1 | inactive | 
69 | COc1ccccc1Nc1nc(N)nc(CSC(=S)N2CCOCC2)n1 | inactive | 
70 | COCCN1C(=O)N[C@@H](CCc2ccccc2)[C@H](C(C)=O)[C@H]1C | inactive | 
71 | O=C(COc1ccccc1F)Nc1ccc(C(=O)OCc2cc(=O)n3nc(C4CC4)sc3n2)cc1 | inactive | 
72 | COc1ccccc1NC(=O)c1c(Br)cnn1C | inactive | 
73 | Cc1cccc(-n2nc3c(c2NC(=O)c2cc4ccccc4o2)CS(=O)(=O)C3)c1 | inactive | 
74 | Cc1ccc(S(=O)(=O)NNC(=S)NC(C)(C)C)cc1 | inactive | 
75 | COc1ccc(CCNc2nc3c(-c4cccc(F)c4)nnn3c3ccccc23)cc1OC | inactive | 
76 | O=C(COc1ccc(Cl)cc1)Nc1ccc2c(c1)OCO2 | inactive | 
77 | COc1ccccc1N1CCN(c2ncnc3sc(C)c(-c4ccccc4)c23)CC1 | inactive | 
78 | COC(=O)c1ccc(CNC(=O)C2CCC(=O)N(Cc3cccc(F)c3)C2)cc1 (stereo not given) | inactive | 
79 | Cn1c(=O)n(C)c2cc(C(=O)Nc3ccc(Br)cc3)ccc21 | inactive | 
80 | CCOC(=O)c1ccc2c(c1)nc(SCC(=O)NC(C)C)n2CC | inactive | 
81 | O=C(CSc1nnc(Nc2ccccc2F)s1)NC1CCCC1 | inactive | 

Row | Structure (SMILES) | Potency | activity change, negative = growth inhibition
82 | COc1ccc(C)cc1NC(=O)CN(C)S(=O)(=O)c1ccc2c(c1)n(C)c(=O)c(=O)n2C | inactive | 
83 | CC(C)(O)CCC(O)[C@@](C)(O)C1CC[C@]2(O)C3=CC(=O)C4CC(O)C(O)C[C@]4(C)C3CC[C@]12C (stereo not given in full) | inactive | 
84 | CC=CCn1c(SCCCc2ccccc2)nc2c1c(=O)[nH]c(=O)n2C | 20.6 µM (active) | 
85 | COCCCNC(=O)CN1C(=O)CSc2ccc(S(=O)(=O)N3CCOCC3)cc21 | inactive | 
86 | Cn1c(Cc2cccs2)nnc1SCC(=O)Nc1ccccc1 | inactive | 
87 | C=CCc1cccc2cc(C(=O)N3CCN(C(=O)OCC)CC3)c(=O)oc12 | inactive | 
88 | NS(=O)(=O)c1ccccc1NC(=O)c1c(O)c2ccccc2[nH]c1=O | inactive | 
89 | CN(C)C(=O)c1ccc2c(c1)C1C3CCC(C3)C1C(c1ccccc1)N2 (stereo not given) | 18.4 µM (active) | 
90 | O=C(O)CCCCCCCCc1cn(CN2C(=O)c3ccccc3C2=O)nn1 | inactive | 
91 | COc1cccc(NC(=O)Cn2c3ccccc3c3nc4n(c(=O)c32)CCS4)c1 | inactive | 
92 | COc1cn(CC(=O)Nc2cccc(C)c2C)c(CN2CCCCC2)cc1=O | inactive | 
93 | CN(C)c1ccc(/C=C/c2sc3ccccc3[n+]2CCCCBr)cc1 | 0.316 µM (active) | 
94 | CN1CCN(c2ccccc2NC(=O)COc2ccc(C3CCCCC3)cc2)CC1 | 16.4 µM (active) | 
95 | O=C(NC(=O)c1ccccc1N1CCCCC1)Nc1ccc(Br)cc1 | inactive | 
96 | O=C(Nc1ccc2nc(SCC(=O)N3CCc4ccccc43)sc2c1)c1ccccc1F | inactive | 
97 | N#C/C(=C\N1CCOCC1)S(=O)(=O)c1ccc(Cl)cc1 | inactive | 
98 | O=C(COc1ccc(Cl)cc1)N1CCN(c2cccc(C(F)(F)F)c2)CC1 | 20.6 µM (active) | 
99 | Cc1noc(NS(=O)(=O)c2ccc(NC(=O)C34CCC(CC3)C4)cc2)c1C | inactive | 
100 | O=C(Nc1ccccc1C(=O)O)c1ccc(N2C(=O)C3CC=CCC3C2=O)cc1 (stereo not given) | inactive | 
101 | CCOC(=O)N1CCN(C(=O)C[C@@H]2C[C@@]3(C(=O)OC)CCCCC=C3N(CCC3=CCCCC3)C2=O)CC1 | 16.4 µM (active) | 
102 | OCCNc1nc2ccccc2n1-c1ncnc2sc3c(c12)CCC3 | 20.6 µM (active) | 
103 | CC[N+]1(CC)CC2=Cc3ccccc3CC2C1 (stereo not given) | inactive | 
104 | CNC1(c2nnnn2-c2c(C)cccc2C)CCOC(C)(C)C1 (stereo not given) | inactive | 
105 | CC1CN(C(=O)COC(=O)c2cccc(NS(=O)(=O)c3ccccc3)c2)CC(C)O1 (stereo not given) | inactive | 
